Measurements: PubChem BioAssay (Tox21)
Records with an inconclusive call do not appear. Where a call stands in place of a potency, no number is given. Calls of active or inactive are those of the source. Calls come from the whole dose curve; as a rule, active = well fitted activation curve with a large enough effect in the signal ratio in the repeat runs (not every such curve was filed as active); inconclusive = weak or mixed curves; inactive = flat fitted curve, though single readings scatter; the % refers to the signal ratio.

assay: qHTS assay to identify small molecule agonists of H2AX (AID 1224845); settings: CHO-K1 phospho-H2AX Ser139 HTRF, 3 h; series mostly up to 154 µM
Outline: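 Phospho-H2AX Ser139 measured by HTRF (ex 320 nm; em 665 and 620 nm) after 24 hr antibody incubation. Compounds, 15 concentrations, 0.76% DMSO, were applied to CHO-K1 cells for 3hr at 37C before lysis.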
Potency is the fitted concentration of half-maximal effect.

| SMILES | Potency |
| --- | --- |
| CN1CCN2c3ccccc3Cc3ccccc3C2C1 (stereo not given) | inactive |
| CCCCCC/C=C\CCCCCCCC(=O)O | inactive |
| CNc1ccc([N+](=O)[O-])cc1 | inactive |
| Clc1ccnc(Cl)n1 | inactive |
| CN1CCCCC1CCN1c2ccccc2Sc2ccc(S(C)=O)cc21 (stereo not given) | inactive |
| O=C(O)O | 4.88 µM (active) |
| CCCc1ccc(OCC(=O)N2CCN(C(=O)COc3ccc(CCC)cc3OC)CC2)c(OC)c1 | inactive |
| CCCCCCCCCCCCOCCOCCOCCOCCOCCOCCOCCOCCOCCO | inactive |
| Sc1nc2ccccc2s1 | inactive |
| CN1CCN(Cc2cc(-c3ccc4[nH]c(=O)oc4c3)co2)[C@@H](c2ccc(F)cc2)C1 | inactive |
| CCCCC/C=C\C/C=C\CCCCCCCC(=O)O | inactive |
| Cc1cc(C(C)(C)C)c(O)c(C)c1Cn1c(=O)n(Cc2c(C)cc(C(C)(C)C)c(O)c2C)c(=O)n(Cc2c(C)cc(C(C)(C)C)c(O)c2C)c1=O | inactive |
| CC[N+](CC)(CC)CCOc1ccc(/C=C/c2ccccc2)cc1 | inactive |
| CC1(C)[C@@H](O)CC[C@]2(C)[C@H]3C(=O)C=C4[C@@H]5C[C@@](C)(C(=O)O)CC[C@]5(C)CC[C@@]4(C)[C@]3(C)CC[C@@H]12 | inactive |
| CCO[C@@H]1O[C@H](C(COCc2ccccc2)OCc2ccccc2)[C@H](OCc2ccccc2)[C@H]1O (stereo not given in full) | inactive |
